Among the data in PubChem BioAssay (NCATS) are Potency, outcome and activity change, negative = inhibition values, retold here.

SMILES strings stand for the structures. Inconclusive results are not listed. Where a call stands in place of a potency, no number is given. Active and inactive are the calls of the source. The call rests on the fitted dose curve; in most records, active means well fitted inhibition curve with a large enough effect; inconclusive means small, poorly fitted or top-dose-only effect; inactive means flat fitted curve, though single readings scatter. Where a SMILES comes first, the peptide text is derived from it. [ ]: non-standard residue; d: D form. Ala(indol-2-yl) = N[C@@H](Cc1cc2ccccc2[nH]1)C(=O)O; Aib = CC(C)(N)C(=O)O

Phospholipid hydroperoxide glutathione peroxidase GPX4 (Homo sapiens), sequence (P36969 whole entry, looked up): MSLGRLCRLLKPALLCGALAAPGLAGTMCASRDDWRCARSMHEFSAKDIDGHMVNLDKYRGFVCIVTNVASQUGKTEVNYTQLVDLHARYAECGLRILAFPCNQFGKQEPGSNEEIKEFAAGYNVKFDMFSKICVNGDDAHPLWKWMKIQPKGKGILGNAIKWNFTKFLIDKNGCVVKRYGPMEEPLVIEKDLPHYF

For the experiment, the target named is Phospholipid hydroperoxide glutathione peroxidase GPX4 (Homo sapiens) (UniProt P36969). In words: Primary qHTS Assay for Inhibitors of Recombinant Selenoprotein Glutathione Peroxidase 4 (GPX4) (AID 1845192). Further: nearly all actives have a fitted effect of over 65% in size. Conditions: recombinant GPX4, GR-coupled NADPH fluorescence, 15 min; series mostly up to 50 µM. An excerpt:
Assay Provider: Elias S.J. Arner MD PhD.
Department of Medical Biochemistry and Biophysics
Karolinska Institutet, Solna, Stockholm, Sweden
Selenoprotein glutathione peroxidases (GPX), like the ubiquitously expressed GPX1 and the ferroptosis modulator GPX4, enact their antioxidant activities by reducing hydroperoxides using glutathione. […] GPX1 and GPX4 inhibitors have thus shown promise as anti-cancer agents. Existing inhibitors are often promiscuous, or modulate GPX activity only indirectly, so novel direct inhibitors identified through screening against GPX1 and GPX4 could be valuable. Here, we developed optimized glutathione reductase (GR)-coupled GPX assays for the biochemical high-throughput screen (HTS) of almost 12,000 compounds with known mechanisms of action. Initial hits were triaged using a GR counter-screen, assessed for isoform specificity using a separate GPX2 assay, and were assessed for general selenocysteine-targeting activity using a thioredoxin reductase (TXNRD1) assay. With this suite of assays, we identified novel GPX1/GPX2- and GPX4-specific inhibitors and can here present a validated pipeline for future discovery research for selenoprotein-targeting agents.
SEQUENCE No. (e.g., 1, 2, 3, etc.); […] (e.g., Cells, Incubation, Reagent, etc.); VALUE; DESCRIPTION.
1; Reagent 1; 3 uL; 333.33 nM GPx4 enzyme or no enzyme control in 1536-well, black, solid Greiner assay plate.
2; Compound; 25 nL; Kalypsis pin tool (Wako USA) equipped with a 1536-well pin head.
3; Incubation; 30 min; room temperature.
4; Reagent 2; 1 uL; 500 nM GR, 5 mM GSH, 2.5 mM NADPH solution
5; Reagent 3; 1 uL; 2.5 mM CHP in 50% EtOH.
6; Detection; Fluorescence; ViewLux microplate reader, excitation 340 nm and emission 450 nm.
7; Incubation; 15 min; room temperature.
8; Detection; Fluorescence; ViewLux microplate reader, excitation 340 nm and emission 450 nm.
NOTES (numbers refer to Sequence numbers above)
1. 3 µL of 333.33 nM GPX4 and 0.016% BSA in assay buffer (50 mM Tris-HCl, 2 mM EDTA (pH 7.5), 150 mM NaCl) was added to columns 3-48 of 1536-well plates using a BioRAPTR Flying Reagent Dispenser (Let's Go Robotics (LGR), Carlsbad, CA). A no-enzyme control (0.01% BSA in TES assay buffer) was added to columns 1-2.
2. 25 nL, library and DMSO controls were added to each well with a pin tool (Kalypsys).
3. The assay plates were incubated for 30 minutes at room temperature.
4. 1 µL of master mix (500 nM glutathione reductase (GR), 5 mM reduced glutathione (GSH), 2.5 mM NADPH in assay buffer) was added.
5. 1 µL of cumene hydroperoxide (CHP) ([2.5 mM] in 50% EtOH) was then added within 5 minutes to initiate the reaction. Final concentrations were: 200 nM GPX4, 1 mM GSH, 0.5 mM CHP, 0.5 mM NADPH, 100 nM GR, 0.01% BSA.
6. Initial fluorescence readout (t=0) at 340/450 nm was measured using a ViewLux multimodal detector (PerkinElmer, Waltham, MA).
8. Endpoint fluorescence readout (t=15) at 340/450 nm was measured 15 min after room temperature incubation.
(In general: Quantitative high-throughput screening tests each substance at several concentrations.)
Take `C[C@@H](CN1CCC(n2c(=O)[nH]c3cc(Br)ccc32)CC1)NC(=O)[C@@H]1C[C@H]1c1ccccc1`: the Potency result is “inactive”.

Turning to `CN(CC[C@H](N)CC(=O)N[C@H]1C=C[C@@H](n2ccc(N)nc2=O)O[C@@H]1C(=O)O)C(=N)N`, the outcome is “inactive [at 9.73 µM]”. For `C/C=C(/C)C(=O)O[C@H]1[C@@H]2[C@H](C)C(=O)O[C@@H]2C[C@@H](C)[C@@H]2C=CC(=O)[C@]21C`, the Potency result is “inactive”. Take `C=C1[C@@H](C)C2[C@H](Cc3ccccc3)NC(=O)[C@@]23C(/C=C/C[C@H](C)C[C@@](C)(O)/C=C/[C@@H]3OC(C)=O)[C@@H]1O` (stereo not given in full): the Potency result is “inactive”. On the same count and under the same terms, to `CC1=CC(=O)[C@@H](O)[C@@]2(C)C1C[C@H]1OC(=O)[C@H](O)[C@@]3(O)[C@@H](C)[C@@H](O)[C@H](O)C2[C@@]13C` (stereo not given in full) belongs “inactive”. On the same count and under the same terms, to `CN(C)[C@@H]1C(=O)C(C(N)=O)=C(O)[C@@]2(O)C(=O)C3=C(O)c4c(O)ccc(Cl)c4[C@@](C)(O)C3C[C@@H]12` (stereo not given in full) belongs “inactive”; to `Cc1ccc(-n2nccn2)c(C(=O)N2CCN(c3nc4cc(Cl)ccc4o3)CCC2C)c1` (stereo not given), “inactive”. Still for that read-out and setting: as for `CN1CCc2cc3c(cc2[C@H]1[C@@H]1OC(=O)c2c1ccc1c2OCO1)OCO3`, the entry is “inactive”; as for `O=C(NCCN1CCC2(CC1)C(=O)NCN2c1cccc(F)c1)c1ccc2ccccc2c1`, “inactive”.

Consider `C[C@H]1C/C=C/[C@H]2[C@@H]3O[C@]3(C)[C@@H](C)[C@H]3[C@H](Cc4ccccc4)NC(=O)[C@]32OC(=O)O/C=C/[C@@](C)(O)C1=O`, for which the Potency entry is “inactive”.

`C[C@@H]1O[C@@H](O[C@H]2CC[C@@]3(C)C(CC[C@@H]4C3CC[C@]3(C)[C@@H](C5=CC(=O)OC5)CC[C@]43O)C2)[C@H](O[C@@H]2O[C@H](CO)[C@@H](O)[C@H](O)[C@H]2O)[C@H](O)[C@H]1O` (stereo not given in full): the Potency entry was “inactive”. `CN1C(=O)N(c2ccc(C#N)c(C(F)(F)F)c2)C(=O)[C@@]1(CO)c1ccccc1`: the Potency entry is “inactive”.

`CNC(C)CC1CCCCC1` (stereo not given): the Potency result was “inactive”. Still for that read-out and setting: to `CO[C@@H]1C[C@H](O[C@H]2CC[C@@]3(C)C(CCC4C3CC[C@]3(C)[C@@H](C5=CC(=O)OC5)[C@@H](OC(C)=O)CC43O)C2)O[C@H](C)[C@@H]1O[C@H]1O[C@H](CO[C@@H]2O[C@H](CO)[C@@H](O)[C@H](O)[C@H]2O)[C@@H](O)[C@H](O)[C@H]1O` (stereo not given in full) belongs “inactive”; to `CC[C@H](O)[C@@H](C)[C@H]1O[C@@H]1C[C@H](C)/C=C/C=C(\C)[C@H]1OC(=O)C[C@H](O)CC[C@@](C)(O)[C@@H](OC(C)=O)/C=C/[C@@H]1C`, “inactive”; to `C[C@]12CC[C@H](O[C@@H]3O[C@H](CO)[C@@H](O)[C@H](O)[C@H]3O)CC1CC[C@@H]1C2CC[C@]2(C)[C@@H](C3=CC(=O)OC3)CC[C@]12O` (stereo not given in full), “inactive”. Take `C[C@]12CC[C@H](O)CC1=CC[C@@H]1C2CC[C@]2(C)[C@@H](C3=CC(=O)OC3)CC[C@]12O` (stereo not given in full): the Potency entry was “inactive”. In the case of `C[C@]12CC[C@H](O[C@@H]3O[C@H](CO)[C@@H](O)[C@H](O)[C@H]3O[C@@H]3O[C@H](CO)[C@@H](O)[C@H](O)[C@H]3O)CC1=CC[C@@H]1[C@@H]2CC[C@]2(C)[C@@H](C3=CC(=O)OC3)CC[C@]12O`, the Potency entry was “inactive”. On the same count and under the same terms, as for `CO[C@H]1[C@H](O)[C@H](O[C@H]2CC[C@]3(C=O)C4CC[C@]5(C)[C@H](C6=CC(=O)OC6)CC[C@]5(O)C4CC[C@@H]3C2)O[C@@H](C)[C@@H]1O` (stereo not given in full), the entry is “inactive”. Still for that read-out and setting: to `CC(=O)O[C@H]1C(=O)[C@]2(C)C(O)C[C@H]3OC[C@@]3(OC(C)=O)[C@H]2[C@H](OC(=O)c2ccccc2)[C@]2(O)C[C@H](O)C(C)=C1C2(C)C` (stereo not given in full) belongs “inactive”. The same measure, in the same setting: as for `C1=C(c2cnc[nH]2)c2ccsc2CC1`, the entry is “inactive”; as for `CC[C@H]1C2CC3[C@@H]4N(C)c5ccccc5[C@]45C[C@@H]([C@H]2[C@H]5O)N3[C@H]1O`, “inactive”; as for `CCCCOC(=O)c1ccnc2cc(C(OCCN3CCCCC3)c3ccccc3Cl)sc12` (stereo not given), “inactive”.

For `O=C(C[C@@H]1NCCC[C@H]1O)Cn1cnc2ccccc2c1=O`, the Potency entry was “inactive”. Same read-out and setting: as for `NNC(=O)c1nn(Cc2ccc(Cl)cc2Cl)c2ccccc12`, the entry is “inactive”; as for `CC(=O)NCCCOc1ccc(C(=O)N2CCC(N3C(=O)CCc4ccccc43)CC2)cc1`, “inactive”; as for `C/C=C1/CN2CC[C@]34C(=Nc5ccccc53)[C@@H]2C[C@@H]1[C@H]4C(=O)OC`, “inactive”.

On to `CC(C)(NC(=O)[C@@H](N)Cc1ccc(O)cc1)C(=O)N[C@@H](Cc1cc2ccccc2[nH]1)C(=O)N[C@@H](Cc1ccccc1)C(=O)O` (H-Y[Aib][Ala(indol-2-yl)]F-OH), for which the activity change, negative = inhibition was -0.548% [at 9.73 µM] (inactive). Turning to `C=C(CO)[C@@]12O[C@@H]1[C@@]1(C)C(=CC2=O)CC[C@@H](O)[C@@H]1C`, the Potency result is “inactive”. The same measure, in the same setting: as for `OCCN(CCO)CCO`, the entry is “inactive”. On the same count and under the same terms, to `CC[C@@H]1/C=C/C=C/C[C@H](C)C(O)[C@](C)(O)C(=O)[C@H](C)C(O)[C@H](C)C(=O)[C@H](C)[C@@H](O)[C@H](C)/C=C/C(=O)O[C@H]2[C@@H](C)[C@@H](CC1)O[C@]1(O[C@H](C[C@H](C)O)[C@H](C)CC1=O)[C@@H]2C` (stereo not given in full) belongs “inactive”; to `COc1ccsc1CNCC[C@@]1(c2ccccn2)CCOC2(CCCC2)C1`, “inactive”.

For the molecule `C=C1[C@@]23C(=O)O[C@H](C)[C@]24O[C@@]2(C(=C)[C@]5(C=CC(=O)OC5(C)C)CC[C@]32C)[C@H](O)[C@@]1(C)OC4=O`, the Potency entry is “inactive”.

As for `COc1ccc(C(C)(C)C)cc1CN[C@H]1C2CCN(CC2)[C@H]1C(c1ccccc1)c1ccccc1`, the Potency entry was “inactive”.

In the case of `COc1cc2c(cc1O)C1(C)CCC(O)C(C)(C)C1CC2=O` (stereo not given), the Potency entry is “inactive”. Still for that read-out and setting: as for `C/C=C(\C)C(=O)OC1C2C3(C)CCC(OC4CC(OC)C(OC5OC(C)C(O)C(OC)C5O)C(C)O4)CC3CCC23OC32CCC(C(C)=O)C2(C)C1OC(=O)/C(C)=C/C` (stereo not given), the entry is “inactive”. Same read-out and setting: to `Oc1ccc2c3c1O[C@H]1c4[nH]c5c(N=C=S)cccc5c4C[C@@]4(O)[C@@H](C2)N(CC2CC2)CC[C@]314` belongs “inactive”; to `C[C@]12CC[C@@H](O[C@@H]3O[C@H](CO)[C@@H](O)[C@H](O)[C@H]3O)C[C@@]1(O)CCC1C2CC[C@]2(C)[C@@H](C3=CC(=O)OC3)CC[C@]12O` (stereo not given in full), “inactive”; to `C[C@@H]1C[C@@H](O)[C@]2(O)O[C@@H]3C[C@@]4(C=O)C(CC[C@@H]5C4CC[C@]4(C)[C@@H](C6=CC(=O)OC6)CC[C@]54O)C[C@H]3O[C@@H]2O1` (stereo not given in full), “inactive”.

On to `C=CC(C)(C)c1[nH]c2c(CC=C(C)C)cc(CC=C(C)C)cc2c1C[C@@H]1NC(=O)[C@H](C)NC1=O`, for which the Potency result was “inactive”.
